From PubChem BioAssay AID1734 (Vanderbilt High Throughput Screening Facility, 2009)
Active and inactive are the calls of the source. How the calls were made is not given here.

System: not listed separately
Assay: KCC2 and NKCC1 inhibition by rubidium flux, cell-based, NKCC1 counter-screen (AID 1734)
Conditions: KCC2-expressing cells, NKCC1 counter-screen, at 5 µM

| Structure (SMILES) | inhibition [%] |
| --- | --- |
| CCCn1c(N)c(C(=O)CSc2nnc(Cc3ccccc3)o2)c(=O)n(C)c1=O | 15.4 |
| CC1Cc2ccccc2N1C(=O)c1ccc(N2CCCC2)c([N+](=O)[O-])c1 (centres undefined) | 22.9 |
| O=C(Cn1cnc2c(nnn2Cc2ccccc2)c1=O)N1CCCc2ccccc21 | 23.4 |
| CN(Cc1ccccc1)S(=O)(=O)c1ccc(Cl)c(C(=O)NCCc2ccccn2)c1 | 44.4 |
| O=C(OCC(=O)N1CCN(C(=O)c2ccco2)CC1)c1sc2ccccc2c1Cl | 33.3 |
| Cc1ccc(NC(=O)c2ccccc2NS(=O)(=O)c2ccc(Cl)s2)cc1 | 65.1 |
| CC(C)c1onc(C(=O)N2CCN(Cc3ccccc3)CC2)c1[N+](=O)[O-] | 6.1 |
| CCc1ccc(OCCNC(=O)c2ccccc2SCc2ccc(F)cc2)cc1 | 45.3 |
| O=C(NCC1CCCN(C(=O)c2cccnc2)C1)c1ccc(-c2ccccc2)cc1 (centres undefined) | 31.2 |
| Cc1cnc(NC(=O)CSc2nnc(Cc3ccccc3)o2)s1 | 9.9 |
| O=C(/C=C/c1ccccc1)Nc1scc(-c2ccccc2)c1C(=O)O | 25.2 |
| O=C(Nc1ccc(S(=O)(=O)NCc2ccccc2)cc1)c1ccccc1[N+](=O)[O-] | 24.2 |
| Cc1ccc(Nc2nnc(SCC(=O)c3cc4ccccc4o3)s2)cc1C | 46.3 |
| CCOc1ccc(Nc2n[nH]c(=S)s2)cc1 | 44.9 |
| O=S(=O)(NCc1ccccc1)c1ccc(Cl)c(S(=O)(=O)NCc2ccccc2)c1 | 13.5 |
| O=C(O)CCn1c(SCc2cccc3ccccc23)nc2ccccc21 | 57.5 |
| O=C(Cn1cnc2c(nnn2Cc2ccc(F)cc2)c1=O)N1CCCc2ccccc21 | 28.1 |
| O=C(CN1C(=O)NC2(CCCC2)C1=O)Nc1nc(-c2ccc(F)cc2)cs1 | 39.2 |
| Cc1nc(CC(=O)Nc2nc(-c3ccccc3)cs2)cs1 | 35.5 |
| O=C(NCCOc1ccccc1F)c1ccccc1SCc1ccc(F)cc1 | 34.2 |
| O=C(Cn1cnc2c(nnn2Cc2ccccc2)c1=O)c1ccc(Cl)cc1 | 25.1 |
| CCOc1ccc(N2C(=O)C3Sc4[nH]c(=O)sc4C(/C=C/c4ccccc4)C3C2=O)cc1 (centres undefined) | 67.4 |
| Cc1csc(NC(=O)CSc2ccc(-c3ccccc3)nn2)n1 | 12.9 |
| O=C(CCS(=O)(=O)Cc1ccccc1)Nc1nc2c(s1)CCCC2 | 35.8 |
| Cc1ccc(-c2ccc(S(=O)(=O)NCC3CCCO3)cc2)cc1 (centres undefined) | 21.8 |

Same assay, conditions: KCC2-expressing cells, NKCC1 counter-screen, at 50 µM

| Structure (SMILES) | inhibition [%] |
| --- | --- |
| CCCn1c(N)c(C(=O)CSc2nnc(Cc3ccccc3)o2)c(=O)n(C)c1=O | 28.3 |
| CC1Cc2ccccc2N1C(=O)c1ccc(N2CCCC2)c([N+](=O)[O-])c1 (centres undefined) | 48.5 |
| O=C(Cn1cnc2c(nnn2Cc2ccccc2)c1=O)N1CCCc2ccccc21 | 33.2 |
| CN(Cc1ccccc1)S(=O)(=O)c1ccc(Cl)c(C(=O)NCCc2ccccn2)c1 | 53.4 |
| O=C(OCC(=O)N1CCN(C(=O)c2ccco2)CC1)c1sc2ccccc2c1Cl | 55.4 |
| Cc1ccc(NC(=O)c2ccccc2NS(=O)(=O)c2ccc(Cl)s2)cc1 | 68.4 |
| CC(C)c1onc(C(=O)N2CCN(Cc3ccccc3)CC2)c1[N+](=O)[O-] | 15.5 |
| CCc1ccc(OCCNC(=O)c2ccccc2SCc2ccc(F)cc2)cc1 | 47.9 |
| O=C(NCC1CCCN(C(=O)c2cccnc2)C1)c1ccc(-c2ccccc2)cc1 (centres undefined) | 40.3 |
| Cc1cnc(NC(=O)CSc2nnc(Cc3ccccc3)o2)s1 | 16.8 |
| O=C(/C=C/c1ccccc1)Nc1scc(-c2ccccc2)c1C(=O)O | 72.8 |
| O=C(Nc1ccc(S(=O)(=O)NCc2ccccc2)cc1)c1ccccc1[N+](=O)[O-] | 31.2 |
| Cc1ccc(Nc2nnc(SCC(=O)c3cc4ccccc4o3)s2)cc1C | 53.4 |
| CCOc1ccc(Nc2n[nH]c(=S)s2)cc1 | 67.4 |
| O=S(=O)(NCc1ccccc1)c1ccc(Cl)c(S(=O)(=O)NCc2ccccc2)c1 | 30.5 |
| O=C(O)CCn1c(SCc2cccc3ccccc23)nc2ccccc21 | 80.5 |
| O=C(Cn1cnc2c(nnn2Cc2ccc(F)cc2)c1=O)N1CCCc2ccccc21 | 27.7 |
| O=C(CN1C(=O)NC2(CCCC2)C1=O)Nc1nc(-c2ccc(F)cc2)cs1 | 43.6 |
| Cc1nc(CC(=O)Nc2nc(-c3ccccc3)cs2)cs1 | 38.1 |
| O=C(NCCOc1ccccc1F)c1ccccc1SCc1ccc(F)cc1 | 45.8 |
| O=C(Cn1cnc2c(nnn2Cc2ccccc2)c1=O)c1ccc(Cl)cc1 | 40.6 |
| CCOc1ccc(N2C(=O)C3Sc4[nH]c(=O)sc4C(/C=C/c4ccccc4)C3C2=O)cc1 (centres undefined) | 90.8 |
| Cc1csc(NC(=O)CSc2ccc(-c3ccccc3)nn2)n1 | 19.7 |
| O=C(CCS(=O)(=O)Cc1ccccc1)Nc1nc2c(s1)CCCC2 | 37.1 |
| Cc1ccc(-c2ccc(S(=O)(=O)NCC3CCCO3)cc2)cc1 (centres undefined) | 26.6 |

Target: Solute carrier family 12 member 5 (Homo sapiens) (UniProt Q9H2X9)
Assay: as above
Conditions: KCC2-expressing cells

Solute carrier family 12 member 5 (Homo sapiens), sequence (Q9H2X9 whole entry, looked up): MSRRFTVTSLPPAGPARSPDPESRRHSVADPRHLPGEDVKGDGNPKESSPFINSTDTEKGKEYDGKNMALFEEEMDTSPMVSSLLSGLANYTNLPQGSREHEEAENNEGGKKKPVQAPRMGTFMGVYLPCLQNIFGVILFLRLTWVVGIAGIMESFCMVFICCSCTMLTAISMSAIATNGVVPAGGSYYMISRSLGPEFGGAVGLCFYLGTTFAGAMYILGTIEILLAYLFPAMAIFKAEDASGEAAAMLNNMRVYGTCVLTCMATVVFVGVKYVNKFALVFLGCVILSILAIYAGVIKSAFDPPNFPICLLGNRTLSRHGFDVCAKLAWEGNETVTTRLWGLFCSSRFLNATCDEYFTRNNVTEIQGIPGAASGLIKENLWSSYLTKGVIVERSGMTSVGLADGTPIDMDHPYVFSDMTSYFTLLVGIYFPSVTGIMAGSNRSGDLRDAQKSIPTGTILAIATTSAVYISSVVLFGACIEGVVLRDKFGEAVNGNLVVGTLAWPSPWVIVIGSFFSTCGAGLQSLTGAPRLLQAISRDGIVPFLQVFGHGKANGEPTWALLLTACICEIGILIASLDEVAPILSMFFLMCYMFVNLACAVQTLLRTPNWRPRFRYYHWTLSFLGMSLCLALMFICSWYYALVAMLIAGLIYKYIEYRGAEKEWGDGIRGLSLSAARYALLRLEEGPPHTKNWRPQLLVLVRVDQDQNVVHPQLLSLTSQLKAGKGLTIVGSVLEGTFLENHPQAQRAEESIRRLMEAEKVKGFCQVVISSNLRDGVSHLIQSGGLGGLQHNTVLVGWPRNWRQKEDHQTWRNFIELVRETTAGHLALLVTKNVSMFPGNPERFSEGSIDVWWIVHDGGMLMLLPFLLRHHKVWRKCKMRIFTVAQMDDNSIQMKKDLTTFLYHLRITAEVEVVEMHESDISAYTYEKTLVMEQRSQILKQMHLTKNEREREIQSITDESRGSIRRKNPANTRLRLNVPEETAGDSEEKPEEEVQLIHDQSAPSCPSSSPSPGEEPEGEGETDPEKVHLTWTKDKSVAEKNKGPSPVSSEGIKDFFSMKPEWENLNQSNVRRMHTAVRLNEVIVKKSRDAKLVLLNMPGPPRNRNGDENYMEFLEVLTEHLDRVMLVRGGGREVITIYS

| Structure (SMILES) | outcome |
| --- | --- |
| Cc1ccc(NC(=O)c2ccccc2NS(=O)(=O)c2ccc(Cl)s2)cc1 | inactive |
| CCc1ccc(OCCNC(=O)c2ccccc2SCc2ccc(F)cc2)cc1 | inactive |
| O=C(NCC1CCCN(C(=O)c2cccnc2)C1)c1ccc(-c2ccccc2)cc1 (centres undefined) | inactive |
| CCOc1ccc(Nc2n[nH]c(=S)s2)cc1 | inactive |
